# Key:
# [1] = molecular target: T1, Ephrin type-B receptor 1 (Homo sapiens) (UniProt P54762); conditions: at 10 µM
# T1 sequence (whole entry): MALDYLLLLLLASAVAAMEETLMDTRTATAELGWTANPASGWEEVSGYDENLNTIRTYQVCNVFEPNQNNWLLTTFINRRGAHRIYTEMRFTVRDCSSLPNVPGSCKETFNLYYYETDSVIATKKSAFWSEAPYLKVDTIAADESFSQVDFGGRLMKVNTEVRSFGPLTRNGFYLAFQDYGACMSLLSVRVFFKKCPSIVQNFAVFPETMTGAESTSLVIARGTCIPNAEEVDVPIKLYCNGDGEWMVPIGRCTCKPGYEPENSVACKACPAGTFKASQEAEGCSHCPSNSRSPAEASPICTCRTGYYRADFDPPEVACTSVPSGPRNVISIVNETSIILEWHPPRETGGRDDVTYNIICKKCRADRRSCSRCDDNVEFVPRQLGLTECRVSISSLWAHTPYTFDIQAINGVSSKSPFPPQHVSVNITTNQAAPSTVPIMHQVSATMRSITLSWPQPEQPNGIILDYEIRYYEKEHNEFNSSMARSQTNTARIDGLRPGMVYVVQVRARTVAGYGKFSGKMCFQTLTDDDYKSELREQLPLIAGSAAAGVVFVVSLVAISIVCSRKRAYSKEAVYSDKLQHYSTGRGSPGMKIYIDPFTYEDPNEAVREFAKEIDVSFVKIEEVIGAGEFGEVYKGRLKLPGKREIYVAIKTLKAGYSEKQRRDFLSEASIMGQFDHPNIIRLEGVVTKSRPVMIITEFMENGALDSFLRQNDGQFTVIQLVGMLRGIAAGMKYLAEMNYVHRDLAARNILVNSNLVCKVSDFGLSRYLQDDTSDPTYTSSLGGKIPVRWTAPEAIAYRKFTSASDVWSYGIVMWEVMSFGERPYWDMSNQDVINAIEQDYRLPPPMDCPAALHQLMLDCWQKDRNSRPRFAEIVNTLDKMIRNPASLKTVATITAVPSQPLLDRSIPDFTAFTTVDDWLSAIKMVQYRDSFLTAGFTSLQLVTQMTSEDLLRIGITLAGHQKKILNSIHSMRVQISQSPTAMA
# [2] = molecular target: T2, Ephrin type-B receptor 2 (Homo sapiens) (UniProt P29323); conditions: at 1 µM
# T2 sequence (whole entry): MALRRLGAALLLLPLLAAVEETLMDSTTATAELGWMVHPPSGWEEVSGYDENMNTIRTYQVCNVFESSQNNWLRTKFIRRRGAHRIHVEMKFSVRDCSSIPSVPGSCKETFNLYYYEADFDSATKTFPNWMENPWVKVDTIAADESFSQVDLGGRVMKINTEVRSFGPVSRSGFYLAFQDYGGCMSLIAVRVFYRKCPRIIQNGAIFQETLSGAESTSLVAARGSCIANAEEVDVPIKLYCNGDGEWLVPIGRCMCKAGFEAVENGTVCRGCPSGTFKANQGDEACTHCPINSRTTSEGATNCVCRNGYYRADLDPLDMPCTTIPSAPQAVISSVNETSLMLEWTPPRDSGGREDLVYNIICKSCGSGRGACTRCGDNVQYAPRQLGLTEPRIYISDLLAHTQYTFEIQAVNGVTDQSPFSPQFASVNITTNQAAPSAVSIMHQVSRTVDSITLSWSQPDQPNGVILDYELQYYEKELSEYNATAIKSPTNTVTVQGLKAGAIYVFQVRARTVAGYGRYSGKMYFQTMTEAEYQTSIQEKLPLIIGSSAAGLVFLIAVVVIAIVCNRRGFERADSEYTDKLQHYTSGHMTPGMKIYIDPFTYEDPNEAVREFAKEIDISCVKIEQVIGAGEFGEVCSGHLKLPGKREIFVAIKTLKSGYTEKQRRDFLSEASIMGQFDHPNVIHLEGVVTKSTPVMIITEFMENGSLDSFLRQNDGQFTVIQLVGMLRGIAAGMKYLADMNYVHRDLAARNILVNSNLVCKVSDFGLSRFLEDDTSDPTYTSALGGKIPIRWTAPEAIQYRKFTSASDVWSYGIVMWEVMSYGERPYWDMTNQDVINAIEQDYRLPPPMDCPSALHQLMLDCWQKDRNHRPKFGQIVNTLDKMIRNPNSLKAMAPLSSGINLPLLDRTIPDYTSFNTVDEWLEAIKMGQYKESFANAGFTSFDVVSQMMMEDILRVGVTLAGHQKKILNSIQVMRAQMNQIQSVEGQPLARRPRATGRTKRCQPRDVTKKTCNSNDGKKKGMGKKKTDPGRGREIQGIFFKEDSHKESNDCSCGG
# [3] = molecular target: T2, Ephrin type-B receptor 2 (Homo sapiens); conditions: at 10 µM
# [4] = molecular target: T3, Ephrin type-B receptor 3 (Homo sapiens) (UniProt P54753); conditions: at 1 µM
# T3 sequence (whole entry): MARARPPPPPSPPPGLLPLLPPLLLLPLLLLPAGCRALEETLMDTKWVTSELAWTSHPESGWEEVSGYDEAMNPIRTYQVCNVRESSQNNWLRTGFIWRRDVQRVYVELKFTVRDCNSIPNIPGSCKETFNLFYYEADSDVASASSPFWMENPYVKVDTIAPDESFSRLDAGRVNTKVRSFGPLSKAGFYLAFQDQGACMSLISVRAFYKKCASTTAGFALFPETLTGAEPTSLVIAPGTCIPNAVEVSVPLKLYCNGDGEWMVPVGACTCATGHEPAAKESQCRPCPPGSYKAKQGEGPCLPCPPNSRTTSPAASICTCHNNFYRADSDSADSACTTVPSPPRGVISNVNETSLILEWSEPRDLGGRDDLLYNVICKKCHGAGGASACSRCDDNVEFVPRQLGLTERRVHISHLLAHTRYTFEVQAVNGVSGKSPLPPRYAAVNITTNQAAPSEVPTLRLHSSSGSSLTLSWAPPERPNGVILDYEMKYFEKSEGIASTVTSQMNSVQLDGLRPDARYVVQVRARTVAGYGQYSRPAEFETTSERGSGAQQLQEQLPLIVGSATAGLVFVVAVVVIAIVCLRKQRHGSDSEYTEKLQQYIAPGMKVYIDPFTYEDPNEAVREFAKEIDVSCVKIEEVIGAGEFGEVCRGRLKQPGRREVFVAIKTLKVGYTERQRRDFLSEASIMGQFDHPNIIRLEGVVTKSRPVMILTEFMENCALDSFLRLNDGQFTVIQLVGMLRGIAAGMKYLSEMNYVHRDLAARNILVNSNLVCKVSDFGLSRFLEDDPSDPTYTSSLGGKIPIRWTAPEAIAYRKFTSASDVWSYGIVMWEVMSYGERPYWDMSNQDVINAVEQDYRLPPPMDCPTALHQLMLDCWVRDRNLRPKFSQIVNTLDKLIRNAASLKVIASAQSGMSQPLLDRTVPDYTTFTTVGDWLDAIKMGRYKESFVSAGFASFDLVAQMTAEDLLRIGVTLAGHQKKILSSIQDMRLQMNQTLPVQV
# [5] = molecular target: T3, Ephrin type-B receptor 3 (Homo sapiens); conditions: at 10 µM
# [6] = molecular target: T4, Ephrin type-B receptor 4 (Homo sapiens) (UniProt P54760); conditions: at 1 µM
# T4 sequence (whole entry): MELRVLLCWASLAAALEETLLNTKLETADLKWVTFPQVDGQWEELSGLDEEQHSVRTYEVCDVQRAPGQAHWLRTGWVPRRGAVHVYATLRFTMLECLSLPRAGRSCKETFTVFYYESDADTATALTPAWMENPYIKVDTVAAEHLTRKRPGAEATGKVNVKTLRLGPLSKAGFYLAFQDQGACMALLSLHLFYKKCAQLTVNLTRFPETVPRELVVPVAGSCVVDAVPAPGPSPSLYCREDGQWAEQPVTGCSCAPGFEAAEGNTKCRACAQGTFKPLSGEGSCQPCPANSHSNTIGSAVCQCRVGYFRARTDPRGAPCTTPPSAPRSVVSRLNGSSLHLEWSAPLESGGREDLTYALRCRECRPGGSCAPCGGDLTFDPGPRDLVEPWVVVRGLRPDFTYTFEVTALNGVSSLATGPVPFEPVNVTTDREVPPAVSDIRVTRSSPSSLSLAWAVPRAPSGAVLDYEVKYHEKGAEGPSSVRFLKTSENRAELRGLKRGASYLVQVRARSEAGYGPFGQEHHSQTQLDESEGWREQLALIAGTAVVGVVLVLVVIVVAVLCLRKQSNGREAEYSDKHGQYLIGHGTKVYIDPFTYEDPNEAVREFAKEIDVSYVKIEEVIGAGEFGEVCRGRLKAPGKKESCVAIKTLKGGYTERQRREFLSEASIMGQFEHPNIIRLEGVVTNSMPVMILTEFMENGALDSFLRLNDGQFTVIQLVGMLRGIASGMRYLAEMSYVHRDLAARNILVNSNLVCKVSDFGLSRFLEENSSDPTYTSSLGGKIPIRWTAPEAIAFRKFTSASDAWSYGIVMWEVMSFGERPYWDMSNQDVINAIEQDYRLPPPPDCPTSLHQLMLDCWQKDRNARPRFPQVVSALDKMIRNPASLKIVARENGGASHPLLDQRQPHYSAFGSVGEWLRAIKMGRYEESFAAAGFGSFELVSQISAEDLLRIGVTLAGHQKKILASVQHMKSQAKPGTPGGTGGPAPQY
# [7] = molecular target: T4, Ephrin type-B receptor 4 (Homo sapiens); conditions: at 10 µM
# [8] = molecular target: Receptor tyrosine-protein kinase erbB-4 (Homo sapiens) (UniProt Q15303); conditions: at 1 µM
# Sequence of Receptor tyrosine-protein kinase erbB-4 (Homo sapiens) (Q15303 whole entry): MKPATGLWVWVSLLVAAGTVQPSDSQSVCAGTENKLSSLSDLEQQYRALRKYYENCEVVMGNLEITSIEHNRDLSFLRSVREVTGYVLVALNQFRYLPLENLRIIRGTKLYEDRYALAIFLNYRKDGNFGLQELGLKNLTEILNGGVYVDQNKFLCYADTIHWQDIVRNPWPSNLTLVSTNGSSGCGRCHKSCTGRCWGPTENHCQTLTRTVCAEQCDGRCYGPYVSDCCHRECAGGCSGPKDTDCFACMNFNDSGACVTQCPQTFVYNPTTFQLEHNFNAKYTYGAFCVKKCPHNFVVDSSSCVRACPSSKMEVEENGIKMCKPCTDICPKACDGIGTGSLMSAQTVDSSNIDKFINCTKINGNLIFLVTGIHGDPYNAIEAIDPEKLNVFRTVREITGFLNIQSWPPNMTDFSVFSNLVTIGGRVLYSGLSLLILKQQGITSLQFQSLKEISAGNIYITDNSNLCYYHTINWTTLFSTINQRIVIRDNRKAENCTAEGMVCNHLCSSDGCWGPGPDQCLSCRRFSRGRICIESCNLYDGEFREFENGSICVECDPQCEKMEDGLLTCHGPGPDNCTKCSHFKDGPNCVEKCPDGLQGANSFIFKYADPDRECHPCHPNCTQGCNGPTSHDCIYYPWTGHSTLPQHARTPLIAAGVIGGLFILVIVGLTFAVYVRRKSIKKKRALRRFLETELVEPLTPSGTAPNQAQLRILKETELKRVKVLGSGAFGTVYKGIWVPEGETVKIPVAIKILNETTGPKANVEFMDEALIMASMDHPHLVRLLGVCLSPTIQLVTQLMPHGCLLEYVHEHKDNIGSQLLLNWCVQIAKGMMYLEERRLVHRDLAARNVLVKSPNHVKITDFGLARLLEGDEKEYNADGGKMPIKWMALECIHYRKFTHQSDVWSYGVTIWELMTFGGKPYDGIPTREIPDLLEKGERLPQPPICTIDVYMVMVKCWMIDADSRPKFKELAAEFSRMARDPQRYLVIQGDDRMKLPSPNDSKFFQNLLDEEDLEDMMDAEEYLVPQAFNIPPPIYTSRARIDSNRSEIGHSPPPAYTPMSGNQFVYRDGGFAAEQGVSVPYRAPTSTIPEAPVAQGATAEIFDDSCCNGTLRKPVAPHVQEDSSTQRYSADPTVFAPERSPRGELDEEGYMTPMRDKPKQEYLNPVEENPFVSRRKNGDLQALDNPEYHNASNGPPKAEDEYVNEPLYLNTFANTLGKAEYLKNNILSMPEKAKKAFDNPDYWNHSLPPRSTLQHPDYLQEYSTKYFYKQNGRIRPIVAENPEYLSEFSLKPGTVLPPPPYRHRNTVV
# [9] = molecular target: Receptor tyrosine-protein kinase erbB-4 (Homo sapiens) (UniProt Q15303); conditions: at 10 µM
# [10] = molecular target: Focal adhesion kinase 1 (Homo sapiens) (UniProt Q05397); conditions: at 1 µM
# Sequence of Focal adhesion kinase 1 (Homo sapiens) (Q05397 2-1052 limits assumed): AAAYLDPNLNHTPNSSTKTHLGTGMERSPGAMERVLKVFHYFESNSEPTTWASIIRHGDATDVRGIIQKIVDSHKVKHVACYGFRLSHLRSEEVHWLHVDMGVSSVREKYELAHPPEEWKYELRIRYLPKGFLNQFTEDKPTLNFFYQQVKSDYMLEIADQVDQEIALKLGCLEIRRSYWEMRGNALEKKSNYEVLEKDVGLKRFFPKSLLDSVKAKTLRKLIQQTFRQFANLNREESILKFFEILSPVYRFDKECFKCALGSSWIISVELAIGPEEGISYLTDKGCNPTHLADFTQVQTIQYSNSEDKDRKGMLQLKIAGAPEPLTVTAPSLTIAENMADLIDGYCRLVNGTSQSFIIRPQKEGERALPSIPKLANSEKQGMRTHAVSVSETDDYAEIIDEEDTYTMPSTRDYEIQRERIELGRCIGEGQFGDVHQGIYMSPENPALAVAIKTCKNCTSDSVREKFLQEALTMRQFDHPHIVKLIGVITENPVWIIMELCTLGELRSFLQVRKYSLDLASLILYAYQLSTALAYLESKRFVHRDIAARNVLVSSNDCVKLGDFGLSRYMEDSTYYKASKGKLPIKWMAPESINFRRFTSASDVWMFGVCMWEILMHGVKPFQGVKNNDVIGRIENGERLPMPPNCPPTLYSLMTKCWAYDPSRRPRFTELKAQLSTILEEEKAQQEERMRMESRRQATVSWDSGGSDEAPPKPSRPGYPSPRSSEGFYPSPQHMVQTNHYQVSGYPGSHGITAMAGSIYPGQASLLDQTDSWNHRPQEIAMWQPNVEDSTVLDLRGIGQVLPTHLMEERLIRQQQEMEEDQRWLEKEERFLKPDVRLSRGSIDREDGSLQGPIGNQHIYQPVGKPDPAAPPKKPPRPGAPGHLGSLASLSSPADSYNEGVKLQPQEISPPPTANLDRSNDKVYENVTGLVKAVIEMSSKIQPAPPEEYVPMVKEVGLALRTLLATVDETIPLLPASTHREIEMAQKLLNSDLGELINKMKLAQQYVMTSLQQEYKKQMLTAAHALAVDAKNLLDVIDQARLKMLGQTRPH
smiles,measurement,setting,value
Nc1ncnc2c1c(-c1ccc(Oc3ccccc3)cc1)cn2C1CCCC1,residual activity,[1],70%
same,residual activity,[2],108%
same,residual activity,[3],101%
same,residual activity,[4],104% (inactive)
same,residual activity,[5],117%
same,residual activity,[6],99%
same,residual activity,[7],89%
same,residual activity,[8],0%
same,residual activity,[9],-4%
same,residual activity,[10],116%
